Here are results for 30 molecules from PubChem BioAssay.

Active and inactive are the calls of the source.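 How the source made its calls: active means compounds killing one labelled cell type while sparing the other, by normalised counts and ratio limits, not self-fluorescent; inactive means the rest.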

The nature of this test: EMT-state selective cytotoxicity in co-culture – imaging, PC-3E GFP, TEM4-18 mCherry, primary screen (AID 1345086).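 On all read-outs here: cells exposed to compound for 72 h before imaging.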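 On red/green cell ratio (normalised): normalised mesenchymal count divided by normalised epithelial count so high means epithelial killing.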 The note with it: PC-3E GFP / TEM4-18 mCherry co-culture, imaging cell counts, at 1 µM; for red/green cell ratio (normalised): actives lie on both sides, counts scaled to control wells, 1 = unselective.
Setting [1] is: measured here: epithelial PC-3E GFP cell survival.
The mark [2] stands for this setting: measured here: mesenchymal TEM4-18 mCherry cell survival.

Consider `O=C(O)C1CCN(C(=O)OCc2ccccc2)CC1`, for which the red/green cell ratio (normalised) is 1.04 (inactive). For the same molecule, under setting [1], the normalised cell number was determined as 0.9. Under setting [2], this molecule had a normalised cell number of 0.94.

With `C#C[C@H](O)COc1ccc(C(=O)O)cc1`, the red/green cell ratio (normalised) is 1.18 (inactive). In addition, under setting [1], the normalised cell number was determined as 0.57. The normalised cell number under setting [2] amounted to 0.68.

Regarding `CNC1C(O[C@@H]2OC(CO)C(N)[C@H](O)C2O)OC2CC(N)[C@@H](OC3C(N)C[C@@H](N)C(O)[C@H]3O)OC2C1O` (stereo not given in full), the red/green cell ratio (normalised) is 1.2 (inactive). Besides, the normalised cell number under setting [1] was 0.92. The same molecule registered a normalised cell number under setting [2] of 1.1.

Take `O=C1NCC[C@H]1Oc1ccc(Oc2cnc3ccc(Cl)cc3n2)cc1`: the red/green cell ratio (normalised) is 0.76 (inactive). Also, the normalised cell number under setting [1] came out at 1.18. The molecule further showed a normalised cell number under setting [2] of 0.9.

In the case of `COC1=N[C@@](OC)(C(C)C)C(=O)N[C@@]1(O)[C@H](O)c1ccccc1`, the red/green cell ratio (normalised) was 0.8 (inactive). Under setting [1], this molecule registered a normalised cell number of 1.21. Under setting [2], the normalised cell number was 0.96.

`NC(=O)c1c(Cl)nc(Cl)c2ccccc12`: the red/green cell ratio (normalised) is 1.12 (inactive). The normalised cell number under setting [1] amounted to 0.92. For the same molecule, under setting [2], the normalised cell number came out at 1.03.

Consider `O=C(O)CCCCCCCC(O)C(O)CCCCCCO` (stereo not given), for which the red/green cell ratio (normalised) was 1.02 (inactive). Moreover, the normalised cell number under setting [1] stood at 1.11. For the same molecule, under setting [2], the normalised cell number is 1.13.

On to `CC1(C)CC[C@]2(C(=O)O)CC[C@]3(C)C(=CCC4[C@@]5(C)CC[C@H](O)[C@@](C)(CO)C5CC[C@]43C)C2C1` (stereo not given in full), for which the red/green cell ratio (normalised) was 0.94 (inactive). For the same molecule, under setting [1], the normalised cell number was 1.05. The normalised cell number under setting [2] stood at 0.98.

Take `C[C@@H]1C=C2C=C[C@@](C)(O)[C@](C)(C(=O)CCO)[C@H]2[C@@H](O)C1`: the red/green cell ratio (normalised) is 0.85 (inactive). Under setting [1], the normalised cell number was 1.08. The molecule also yielded a normalised cell number under setting [2] of 0.91.

On to `C[C@H](CCC(=O)NCC(=O)O)[C@H]1CCC2C3C(C[C@H](O)[C@@]21C)[C@@]1(C)CC[C@@H](O)CC1C[C@H]3O` (stereo not given in full), for which the red/green cell ratio (normalised) is 1.13 (inactive). Besides, the normalised cell number under setting [1] is 0.89. The normalised cell number under setting [2] worked out at 1.01.

`COc1c(N2CC[C@@H](CN)C2)c(F)cc2c(=O)c(C(=O)O)cn(Cc3ccc(-c4ccccc4)cc3)c12`: the red/green cell ratio (normalised) is 1.14 (inactive). Under setting [1], this molecule showed a normalised cell number of 0.86. Also, the normalised cell number under setting [2] was found to be 0.98.

On to `CC(C)[C@H]1COC(=O)N1C(=O)CC(C)N1C(=S)OC[C@H]1c1ccccc1` (stereo not given in full), for which the red/green cell ratio (normalised) is 1.05 (inactive). This molecule also returned a normalised cell number under setting [1] of 1.07. In addition, under setting [2], the normalised cell number stood at 1.12.

In the case of `C=C1CC[C@@]2(C)[C@H](C)CC[C@H](O)[C@@]2(CCC=C(C)C)[C@@H]1Cc1c[nH]c2ccccc12`, the red/green cell ratio (normalised) was 0.97 (inactive). Under setting [1], this molecule had a normalised cell number of 0.88. Moreover, under setting [2], the normalised cell number worked out at 0.85.

On to `CN[C@H]1[C@@H](O[C@@H]2[C@@H](O[C@@H]3[C@@H](O)[C@H](O)[C@@H](N=C(N)N)[C@H](O)[C@H]3N=C(N)N)O[C@H](C)[C@@]2(O)CO)O[C@H](CO)[C@@H](O)[C@@H]1O`, for which the red/green cell ratio (normalised) is 0.84 (inactive). The molecule also came in with a normalised cell number under setting [1] of 1.23. Besides, under setting [2], the normalised cell number was 1.03.

Take `[N-]=[N+]=N[C@H]1[C@H](Sc2ccccc2)OC(CO)C(O)[C@@H]1O` (stereo not given in full): the red/green cell ratio (normalised) was 0.98 (inactive). For the same molecule, the normalised cell number under setting [1] was found to be 1.08. The same molecule returned a normalised cell number under setting [2] of 1.06.

On to `C=C1C(=O)OC(C(=O)O)C1(O)CCCCCCCCC` (stereo not given), for which the red/green cell ratio (normalised) was 0.96 (inactive). Under setting [1], this molecule registered a normalised cell number of 1.02. The normalised cell number under setting [2] came out at 0.98.

`Nc1ncnc2c1ncn2C1C[C@H](O)[C@@H](CO)O1` (stereo not given in full): the red/green cell ratio (normalised) was 0.92 (inactive). This molecule also had a normalised cell number under setting [1] of 0.99. This molecule returned a normalised cell number under setting [2] of 0.91.

Take `C[C@@H](Oc1ccc(Oc2ccc3ncc(Cl)nc3c2)cc1)C(=O)O`: the red/green cell ratio (normalised) was 0.86 (inactive). Moreover, the normalised cell number under setting [1] stood at 1.19. Under setting [2], the normalised cell number came out at 1.03.

In the case of `COc1cccc2c1C(=O)OCc1cc(C)cc(O)c1O2`, the red/green cell ratio (normalised) is 0.9 (inactive). Further, under setting [1], the normalised cell number came to 1.17. The normalised cell number under setting [2] is 1.05.

Take `C/C=C/[C@@H]1CC[C@@H]2C[C@H](C)CC[C@H]2[C@]1(C)C(=O)[C@H]1OC(=O)[C@@H](CO)N(C)C1=O`: the red/green cell ratio (normalised) was 1.09 (inactive). For the same molecule, the normalised cell number under setting [1] is 1.06. Under setting [2], this molecule had a normalised cell number of 1.15.

`O=C1C[C@@H]2[C@H](Br)[C@@H](O)C[C@@H]2O1`: the red/green cell ratio (normalised) was 0.73 (inactive). This molecule also displayed a normalised cell number under setting [1] of 1.24. Under setting [2], this molecule gave a normalised cell number of 0.91.

Regarding `C[C@@H]1C(=O)NC(Cc2ccccc2)C(=O)N2CCCC[C@H]2C(=O)O[C@H]([C@@H](C)CCCC[C@@H](C)O)C[C@H]1O` (stereo not given in full), the red/green cell ratio (normalised) is 0.9 (inactive). Moreover, the normalised cell number under setting [1] stood at 1.03. This molecule also gave a normalised cell number under setting [2] of 0.93.

`C[C@H]1CC[C@@H](C(C)(C)O)CC2=C1CC[C@@H]2C`: the red/green cell ratio (normalised) was 1.27 (inactive). Besides, the normalised cell number under setting [1] was 0.71. In addition, the normalised cell number under setting [2] is 0.91.

Consider `OC[C@H]1O[C@H](OC[C@H]2O[C@@H](O)[C@H](O)[C@@H](O)[C@@H]2O)[C@H](O)[C@@H](O)[C@H]1O`, for which the red/green cell ratio (normalised) is 0.93 (inactive). Under setting [1], this molecule showed a normalised cell number of 0.99. Further, under setting [2], the normalised cell number turned out to be 0.91.

Regarding `COC(=O)C[C@H]1C(C)(C)C(=O)[C@@H]2CC3=C(CC[C@]4(C)C3=CC(=O)O[C@H]4c3ccoc3)C1(C)C2=O`, the red/green cell ratio (normalised) is 1.11 (inactive). The normalised cell number under setting [1] worked out at 0.96. The same molecule came in with a normalised cell number under setting [2] of 1.06.

On to `COc1cc(OC)c2c(=O)c(OC)c(-c3ccccc3)oc2c1`, for which the red/green cell ratio (normalised) was 0.85 (inactive). For the same molecule, under setting [1], the normalised cell number was found to be 1.32. In addition, the normalised cell number under setting [2] is 1.13.

On to `CCCCCCCCCCCCCc1ccco1`, for which the red/green cell ratio (normalised) is 1.13 (inactive). The normalised cell number under setting [1] is 0.74. In addition, the normalised cell number under setting [2] worked out at 0.83.

Consider `CC(C)CCCC(C)C1CCC2C3CC(=O)[C@H]4C[C@@H](O)CC[C@]4(C)C3CC[C@]12C` (stereo not given in full), for which the red/green cell ratio (normalised) was 1.01 (inactive). The molecule also had a normalised cell number under setting [1] of 1.04. The molecule further registered a normalised cell number under setting [2] of 1.05.

As to `COC(=O)C[C@@H]1C2(C)C(=O)[C@@H](CC3=C4C=C(OC)O[C@@H](c5ccoc5)[C@]4(C)CCC32)[C@H](O)C1(C)C` (stereo not given in full), the red/green cell ratio (normalised) was 1.13 (inactive). In addition, under setting [1], the normalised cell number was determined as 0.99. Also, the normalised cell number under setting [2] came out at 1.12.

Regarding `COc1cc(OC)c2c(c1C)C(C)(O)COC2=O` (stereo not given), the red/green cell ratio (normalised) was 0.9 (inactive). Further, the normalised cell number under setting [1] was 1.14. Under setting [2], the normalised cell number stood at 1.02.
